From PubChem BioAssay (NCATS)
Values without a mark were called inactive. Calls of active or inactive are those of the source. The call rests on the fitted dose curve; in most records, active means well fitted curve in the direction sought with a large enough effect (not every such curve was filed as active); inconclusive means small, poorly fitted or top-dose-only effect, or effect the other way, or another doubt; inactive means no such curve, though single readings can be large or run the other way.

Biological target: Pyruvate kinase PKM (Homo sapiens) (UniProt P14618)
Experiment: qHTS Assay for Activators of Human Muscle Pyruvate Kinase (AID 954);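 further: 0% = uninhibited enzyme and -100% = no enzyme or full thiadiazolimine inhibition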
Conditions: purified human muscle pyruvate kinase, luciferase-coupled luminescence, 1 h; series mostly up to 57.5 µM; activity change, negative = inhibition: at the top concentration
Procedure, shortened: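 Purified human PKM2 (0.1 nM) with 0.5 mM PEP (Km) and 0.1 mM ADP in 50 mM imidazole pH 7.2, KCl, MgCl2, 1 h at room temperature; ATP formed read by coupled luciferase luminescence. Normalized to no-enzyme/110 uM thiadiazolimine inhibition; 0.3 nM enzyme column for activation.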

Chain of Pyruvate kinase PKM (Homo sapiens) (P14618 whole entry, looked up): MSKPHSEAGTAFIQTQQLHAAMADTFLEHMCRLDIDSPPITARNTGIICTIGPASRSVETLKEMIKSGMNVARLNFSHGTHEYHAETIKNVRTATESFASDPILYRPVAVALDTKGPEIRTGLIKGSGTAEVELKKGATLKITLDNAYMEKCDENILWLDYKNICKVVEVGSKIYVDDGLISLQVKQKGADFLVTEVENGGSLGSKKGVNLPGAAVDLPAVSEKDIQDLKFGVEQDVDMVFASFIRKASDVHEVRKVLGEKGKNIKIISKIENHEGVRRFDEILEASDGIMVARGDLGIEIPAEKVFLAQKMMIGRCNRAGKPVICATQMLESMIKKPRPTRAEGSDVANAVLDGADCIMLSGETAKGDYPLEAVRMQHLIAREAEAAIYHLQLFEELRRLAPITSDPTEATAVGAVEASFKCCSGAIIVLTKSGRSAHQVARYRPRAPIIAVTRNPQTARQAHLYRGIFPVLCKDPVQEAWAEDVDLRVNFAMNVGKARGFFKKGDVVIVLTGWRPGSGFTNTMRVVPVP

Row | SMILES | activity change, negative = inhibition | outcome
1 | CC(=O)NBr | -1.59% | –
2 | CCCn1c(C)c(C(=O)c2ccc3ccccc3c2)c2ccccc21 | 1.75% | –
3 | COc1ccc2[nH]c3c(c2c1)CCNC3 | -8.72% | –
4 | CC(C)NP(=O)(NC(C)C)OP(=O)(NC(C)C)NC(C)C | -19.7% | –
5 | NNC(=O)c1ccc(O)cc1 | -19.7% | –
6 | C[C@H](N)CN1CCc2ccc(Br)cc21 | -8.72% | –
7 | O=[N+]([O-])c1ccc2nc(N3CCNCC3)ccc2c1 | -15.9% | –
8 | NCCCP(=O)(O)O | 16.5% | –
9 | CCN(CCCl)Cc1ccccc1Br | -28.5% | –
10 | CNC(=O)OCC[N+](C)(C)C | -4.98% | –
11 | NC(=O)c1cc(N2CC2)c([N+](=O)[O-])cc1[N+](=O)[O-] | 5.99% | –
12 | N#CC(C#N)=Cc1cc(O)c(O)c(O)c1 | -27% | –
13 | NCCc1ccc(S(=O)(=O)F)cc1 | -12.5% | –
14 | CN1CCC(c2c[nH]c3ccc(O)cc23)CC1 | -26.3% | –
15 | C[N+](C)(C)CCOC(=O)CBr | 14.6% | –
16 | CCCN(CCC)[C@@H]1CCc2cccc(O)c2C1 | – | inactive

Row | SMILES | activity change, negative = inhibition | outcome
17 | CCCN(CCC)CCc1ccc(O)c(O)c1 | -1.15% | –
18 | CCCN(CCC)CCc1c[nH]c2ccc(C(N)=O)cc12 | -3.79% | –
19 | c1ccc2c(N3CCNCC3)cccc2c1 | -16.4% | –
20 | N[C@@H](Cn1oc(=O)[nH]c1=O)C(=O)O | -0.278% | –
21 | CCCn1c(=O)c2[nH]c(C3CCCC3)nc2n(CCCOC(=O)c2ccc(S(=O)(=O)F)cc2)c1=O | 4.12% | –
22 | NC(=O)COc1c(F)cc(SCCNS(=O)(=O)c2ccccc2)cc1F | 16.9% | –
23 | C[N+]1(C)CCN(c2ccccc2)CC1 | -10.7% | –
24 | Clc1ccc(N2C[C@H]3CC[C@@H](C2)N3)nn1 | -8.96% | –
25 | Nc1ccc(CCN2CCN(c3cccc(C(F)(F)F)c3)CC2)cc1 | -6.06% | –
26 | CN1CCc2cccc(Cl)c2CC1 | -11.9% | –
27 | NC(N)=NOCC[C@H](N)C(=O)O | 0.653% | –
28 | Cc1[nH]c2ccc(O)cc2c1CCN | -11.8% | –
29 | c1ccc2cc(CC3=NCCN3)ccc2c1 | 7.26% | –
30 | NCCc1c[nH]c2ccc(C(N)=O)cc12 | -30.2% | –
31 | CCS(=O)(=O)Nc1cccc(C(=C2CCCCC2)c2cnc[nH]2)c1 | -3.24% | –
